Experimental data taken from PubChem BioAssay.
The source made the active and inactive calls.

What was measured:
[1] = biological target: Albumin (Bos taurus) (UniProt P02769); test: bovine serum albumin binders on microarray, profiling panel, artefact control for SMM control protein annotation, biochemical, small-molecule microarray, Alexa647 label, 635/667 nm fluorescence (AID 1118); conditions: BSA-A647 binding, fluorescence 635 nm, higher = more signal;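 also: score merges 667 nm emission intensity and signal-to-noise per printed compound spot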
[2] = small-molecule microarray binders of probe aXIP, primary screen, biochemical, NeuroSMM set, 635/667 nm fluorescence (AID 1119); conditions: higher = more signal, called active from +8 up or from −8 down;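 also: probe is the protein aXip251-270 applied at 1 µg/mL to compound-printed slides; binding of probe to printed compounds measured as 667 nm fluorescence plus signal to noise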
[3] = small-molecule binders of probe aNOTCH3, primary screen, biochemical, small-molecule microarray, 635/667 nm fluorescence (AID 1120); conditions: higher = more signal;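 also: probe is a biotin-tagged antibody raised against NOTCH3 rather than NOTCH3 protein; score merges spot fluorescence near 667 nm with spot signal to noise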
[4] = small-molecule binders of probe aNOTCH2, primary screen, biochemical, small-molecule microarray, 635/667 nm fluorescence (AID 1121); conditions: higher = more signal;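 also: score merges feature fluorescence read at 667 nm with its signal to noise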
[5] = biological target: Carbonic anhydrase 2 (Homo sapiens) (UniProt P00918); test: CAII small-molecule binders, profiling panel, biochemical, small-molecule microarray, Alexa647-labelled CAII (AID 1122); conditions: CAII-A647 binding fluorescence, higher = more signal
[6] = COS7 lysate on small-molecule microarray, probe aHis, 635 nm (AID 1123); conditions: COS7 cell lysate, fluorescence, higher = more signal;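 also: z-score combines 667nm fluorescence intensity with signal-to-noise per printed compound spot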
[7] = compound binding in COS7 lysate, probe aLAP1, primary screen, cell lysate, small-molecule microarray (AID 1124); conditions: probe aLAP1, fluorescence, higher = more signal;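 also: lysate comes from COS7 cells expressing LAP1 and is applied at 0.3 µg/mL; score merges spot fluorescence near 667 nm with signal-to-noise over triplicate slides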
[8] = system: Sam68 (KHDRBS1); test: Sam68 small-molecule binders, primary screen, biochemical, small-molecule microarray, 635 nm fluorescence (AID 1125); conditions: small-molecule microarray binding, higher = more signal;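 also: score merges 667 nm channel intensity with signal to noise over triplicate slides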
[9] = system: Chordin-like protein 2 (CHRDL2); test: CHRDL2 small-molecule binders, primary screen, biochemical, small-molecule microarray, 635 nm fluorescence (AID 1126); conditions: small-molecule microarray binding, fluorescence 635 nm; higher = more signal;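 also: printed compound slides probed with Chrdl2 protein at 4 µg/mL for 1 h at 4 C; score merges 667 nm emission intensity with signal to noise over three replicate slides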
[10] = biological target: Concanavalin-A (Canavalia ensiformis) (UniProt P02866); test: ConA small-molecule binders, primary screen, artefact control for SMM control protein annotation, biochemical, small-molecule microarray, Alexa647 label, 635 nm (AID 1127); conditions: ConA-A647 binding fluorescence, higher = more signal;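 also: z combines 667 nm emission intensity with signal-to-noise across three replicate slides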
[11] = anti-His antibody binders, primary screen, artefact control for SMM control protein annotation, biochemical, small-molecule microarray, 635 nm fluorescence (AID 1128); conditions: anti-His Alexa647 antibody binding, higher = more signal;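 also: score merges feature fluorescence with signal-to-noise for each printed compound spot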
[12] = system: Human papillomavirus type 1a E7 protein (residues 1-88); test: HPV1a E7 small-molecule binders, primary screen, biochemical, small-molecule microarray, residues 1-88, 635 nm (AID 1129); conditions: small-molecule microarray binding, fluorescence 635 nm; higher = more signal
[13] = biological target: Focal adhesion kinase 1 (Homo sapiens) (UniProt Q05397); test: small-molecule microarray binders of FAK, primary screen, biochemical, 635/667 nm fluorescence, BSA, DTT (AID 1130); conditions: PTK2 binding, 635 nm fluorescence, higher = more signal;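 also: composite of spot emission at 667 nm and signal to noise over triplicate slides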
[14] = system: Fibrinogen (Alexa647-labelled); test: fibrinogen binders on compound microarrays, profiling panel, artefact control for SMM control-protein annotation, biochemical, small-molecule microarray, 635/667 nm fluorescence (AID 1131); conditions: fibrinogen-A647 binding fluorescence, higher = more signal;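 also: z-score merges 667 nm fluorescence with per-spot signal-to-noise over triplicate slides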
[15] = biological target: Follistatin (Homo sapiens) (UniProt P19883); test: follistatin binders on small-molecule microarrays, primary screen, biochemical, small-molecule microarray, 635/667 nm fluorescence (AID 1132); conditions: FST binding, 635 nm fluorescence, higher = more signal
[16] = biological target: Fibroblast growth factor 2 (Homo sapiens) (UniProt P09038); test: FGF2 binders on small-molecule microarrays, primary screen, biochemical, small-molecule microarray, 635/667 nm fluorescence (AID 1133); conditions: small-molecule microarray binding, FGF2, fluorescence 635/667; higher = more signal
[17] = mitochondrial membrane potential change in A549 cells, profiling panel, cell-based, JC-1 fluorescence, basal, 24 h, 100 nL (AID 1138); conditions: higher = more signal;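 also: A549 lung adenocarcinoma cells under basal conditions with no added stimulus; test concentration not given here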
[18] = system: Lefty1; test: Lefty1 binders on small-molecule microarrays, primary screen, biochemical, small-molecule microarray, 635/667 nm fluorescence (AID 1139); conditions: small-molecule microarray binding, fluorescence 635/667; higher = more signal
[19] = system: wheat germ agglutinin (Triticum aestivum), Alexa647-labelled; test: wheat germ agglutinin binders on compound microarrays, profiling panel, artefact control for SMM control-protein annotation, biochemical, small-molecule microarray, 635/667 nm fluorescence (AID 1140); conditions: WGA-A647 binding, 635 nm fluorescence, higher = more signal;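 also: score merges 667 nm feature emission with signal to noise over triplicate slides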
[20] = biological target: Luciferin 4-monooxygenase (Photinus pyralis) (UniProt P08659); test: firefly luciferase enzyme inhibitors, primary screen, biochemical, luminescence, purified enzyme, 2006 set (AID 1141); conditions: SteadyGlo luminescence, 30 min, higher = more signal, called active from +8 up or from −8 down;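 also: cell-free assay with purified firefly luciferase at 100 ng per well in PBS; test concentration not given here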
Chain of Luciferin 4-monooxygenase (Photinus pyralis) (P08659 whole entry, looked up): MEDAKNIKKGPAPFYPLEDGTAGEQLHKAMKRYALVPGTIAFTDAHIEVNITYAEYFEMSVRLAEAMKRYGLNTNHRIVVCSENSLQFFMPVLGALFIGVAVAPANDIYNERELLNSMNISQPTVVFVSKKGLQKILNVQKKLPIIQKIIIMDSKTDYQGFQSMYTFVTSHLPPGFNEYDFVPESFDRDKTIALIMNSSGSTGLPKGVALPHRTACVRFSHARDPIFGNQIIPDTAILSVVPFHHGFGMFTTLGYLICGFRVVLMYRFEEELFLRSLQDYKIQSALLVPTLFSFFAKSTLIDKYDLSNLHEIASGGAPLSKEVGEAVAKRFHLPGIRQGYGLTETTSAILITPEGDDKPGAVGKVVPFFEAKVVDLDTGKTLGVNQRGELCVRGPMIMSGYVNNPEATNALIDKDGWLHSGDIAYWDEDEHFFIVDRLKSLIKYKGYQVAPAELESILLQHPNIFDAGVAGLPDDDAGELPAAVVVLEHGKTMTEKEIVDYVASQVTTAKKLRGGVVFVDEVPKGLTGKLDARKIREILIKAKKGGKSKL

Chain of Focal adhesion kinase 1 (Homo sapiens) (Q05397 whole entry, looked up): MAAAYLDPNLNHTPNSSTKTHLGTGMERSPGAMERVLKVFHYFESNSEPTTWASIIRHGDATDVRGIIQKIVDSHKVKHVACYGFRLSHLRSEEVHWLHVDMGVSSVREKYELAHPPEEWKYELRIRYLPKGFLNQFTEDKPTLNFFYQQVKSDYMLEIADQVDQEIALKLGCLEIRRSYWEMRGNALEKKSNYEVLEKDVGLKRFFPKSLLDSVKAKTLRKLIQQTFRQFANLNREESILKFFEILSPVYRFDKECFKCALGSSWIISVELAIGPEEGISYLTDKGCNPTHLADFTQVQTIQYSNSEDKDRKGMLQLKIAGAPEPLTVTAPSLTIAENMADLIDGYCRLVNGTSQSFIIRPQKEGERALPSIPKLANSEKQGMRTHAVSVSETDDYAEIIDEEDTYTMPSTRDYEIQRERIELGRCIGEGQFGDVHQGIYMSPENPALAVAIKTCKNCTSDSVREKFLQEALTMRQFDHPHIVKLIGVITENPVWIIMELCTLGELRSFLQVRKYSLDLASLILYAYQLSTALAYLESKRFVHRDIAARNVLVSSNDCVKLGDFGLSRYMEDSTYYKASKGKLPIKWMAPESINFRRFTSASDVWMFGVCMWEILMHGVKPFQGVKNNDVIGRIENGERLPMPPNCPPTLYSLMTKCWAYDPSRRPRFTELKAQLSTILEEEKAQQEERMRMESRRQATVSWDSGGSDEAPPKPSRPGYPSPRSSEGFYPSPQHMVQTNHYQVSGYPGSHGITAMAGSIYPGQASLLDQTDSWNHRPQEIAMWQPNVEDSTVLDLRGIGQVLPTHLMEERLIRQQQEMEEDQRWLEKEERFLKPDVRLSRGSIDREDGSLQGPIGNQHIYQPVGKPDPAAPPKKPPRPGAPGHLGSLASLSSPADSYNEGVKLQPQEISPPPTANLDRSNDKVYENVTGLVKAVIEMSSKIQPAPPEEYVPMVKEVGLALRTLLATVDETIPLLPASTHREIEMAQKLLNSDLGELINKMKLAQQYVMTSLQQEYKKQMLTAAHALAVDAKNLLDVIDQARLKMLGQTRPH
Chain of Albumin (Bos taurus) (P02769 whole entry, looked up): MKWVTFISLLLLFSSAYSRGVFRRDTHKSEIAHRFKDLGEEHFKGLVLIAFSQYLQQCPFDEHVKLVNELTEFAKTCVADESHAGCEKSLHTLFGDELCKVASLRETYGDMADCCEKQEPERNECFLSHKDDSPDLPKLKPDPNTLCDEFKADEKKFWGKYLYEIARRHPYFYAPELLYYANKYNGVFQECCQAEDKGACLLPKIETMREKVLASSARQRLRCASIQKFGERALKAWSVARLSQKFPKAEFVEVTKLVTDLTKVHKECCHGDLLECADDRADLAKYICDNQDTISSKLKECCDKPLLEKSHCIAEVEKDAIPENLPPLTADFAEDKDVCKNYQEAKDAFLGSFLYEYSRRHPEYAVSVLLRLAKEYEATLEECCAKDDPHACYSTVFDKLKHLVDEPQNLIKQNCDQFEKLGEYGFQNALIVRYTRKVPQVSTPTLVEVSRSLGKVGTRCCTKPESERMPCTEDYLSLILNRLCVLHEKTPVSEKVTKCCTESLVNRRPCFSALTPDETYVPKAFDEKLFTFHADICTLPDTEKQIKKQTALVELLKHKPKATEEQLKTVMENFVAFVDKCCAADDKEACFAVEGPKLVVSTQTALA
Chain of Fibroblast growth factor 2 (Homo sapiens) (P09038 whole entry, looked up): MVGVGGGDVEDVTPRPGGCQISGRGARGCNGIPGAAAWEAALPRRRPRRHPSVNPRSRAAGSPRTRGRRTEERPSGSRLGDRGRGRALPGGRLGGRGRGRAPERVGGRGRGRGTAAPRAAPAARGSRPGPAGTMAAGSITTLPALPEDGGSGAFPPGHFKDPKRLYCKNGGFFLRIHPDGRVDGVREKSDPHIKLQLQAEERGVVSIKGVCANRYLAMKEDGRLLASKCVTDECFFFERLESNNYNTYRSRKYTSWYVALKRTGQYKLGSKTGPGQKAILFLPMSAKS
Chain of Follistatin (Homo sapiens) (P19883 whole entry, looked up): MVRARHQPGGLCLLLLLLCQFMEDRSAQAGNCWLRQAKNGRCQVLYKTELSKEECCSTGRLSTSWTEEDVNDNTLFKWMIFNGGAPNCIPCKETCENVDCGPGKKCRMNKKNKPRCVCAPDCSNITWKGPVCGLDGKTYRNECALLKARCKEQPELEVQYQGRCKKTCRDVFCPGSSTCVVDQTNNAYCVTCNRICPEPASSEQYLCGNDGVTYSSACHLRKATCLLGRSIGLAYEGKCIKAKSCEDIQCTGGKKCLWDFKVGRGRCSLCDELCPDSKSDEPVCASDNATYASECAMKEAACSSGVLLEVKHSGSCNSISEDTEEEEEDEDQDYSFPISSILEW
Chain of Concanavalin-A (Canavalia ensiformis) (P02866 whole entry, looked up): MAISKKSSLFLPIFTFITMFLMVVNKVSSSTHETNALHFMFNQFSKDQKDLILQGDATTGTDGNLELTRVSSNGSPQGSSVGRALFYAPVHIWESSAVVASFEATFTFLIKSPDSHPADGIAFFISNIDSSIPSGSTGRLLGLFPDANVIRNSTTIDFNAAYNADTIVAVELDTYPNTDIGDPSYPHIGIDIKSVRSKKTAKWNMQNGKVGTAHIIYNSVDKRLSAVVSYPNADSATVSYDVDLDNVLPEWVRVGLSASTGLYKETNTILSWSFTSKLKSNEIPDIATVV

COc1cc(C(O)C2C=CC3C(=O)NC(=O)C3N2Nc2ccc(Cl)cc2Cl)cc(OC)c1OC (stereo not given)
composite z-score [1]: 0.254 | composite Z-score [2]: -0.762 (inactive) | composite z-score [3]: 0.454 | composite z-score [4]: 0.0956 | composite z-score [5]: 0.752 | composite z-score [6]: 2.99 | composite z-score [7]: 0.115 | composite z-score [8]: 0.79 | composite z-score [9]: -0.0696 | composite z-score [10]: 1.05 | composite z-score [11]: 1.32 | composite z-score [12]: 1.24 | composite z-score [13]: 0.105 | composite z-score [14]: 0.866 | composite z-score [15]: 1.14 | composite z-score [16]: -0.0812 | z-score [17]: 0.275 | composite z-score [18]: 0.286 | composite z-score [19]: 0.871 | z-score [20]: -0.0332 (inactive)

NCCCCCCNC(=O)[C@H]1C[C@H]2C(=O)N3CCC[C@H]3C(=O)N2[C@H]1c1ccc(O)cc1
composite z-score [1]: 0.425 | composite Z-score [2]: 2.61 (inactive) | composite z-score [3]: -0.0362 | composite z-score [4]: -0.201 | composite z-score [5]: 0.722 | composite z-score [6]: 0.307 | composite z-score [7]: 0.597 | composite z-score [8]: 0.644 | composite z-score [9]: 0.777 | composite z-score [10]: 0.998 | composite z-score [11]: 2.79 | composite z-score [12]: 0.609 | composite z-score [13]: 1.1 | composite z-score [14]: 0.437 | composite z-score [15]: 1.36 | composite z-score [16]: 1.66 | z-score [17]: -0.712 | composite z-score [18]: 0.918 | composite z-score [19]: 0.752 | z-score [20]: 0.24 (inactive)

COc1cc2c(cc1OC)CN(C(=O)[C@@H]1[C@H]3C(=O)O[C@H](c4ccccc4)[C@H](c4ccccc4)N3[C@H](c3ccc(O)cc3)[C@@]13C(=O)Nc1ccc(C#CCNC(N)=O)cc13)CC2
composite z-score [1]: 0.0738 | composite Z-score [2]: 0.507 (inactive) | composite z-score [3]: 0.114 | composite z-score [4]: -0.182 | composite z-score [5]: -0.0348 | composite z-score [6]: 0.276 | composite z-score [7]: 1.06 | composite z-score [8]: 0.425 | composite z-score [9]: 0.498 | composite z-score [10]: 0.826 | composite z-score [11]: 0.474 | composite z-score [12]: 0.69 | composite z-score [13]: 0.484 | composite z-score [14]: 0.43 | composite z-score [15]: 1.29 | composite z-score [16]: 0.302 | z-score [17]: -0.876 | composite z-score [18]: 0.837 | composite z-score [19]: 0.607 | z-score [20]: 0.696 (inactive)

COCCOC(=O)N1C(=O)[C@@]2(c3cc(C#CCCO)ccc31)[C@H](C(=O)N1CCc3cc(OC)c(OC)cc3C1)[C@H]1C(=O)O[C@H](c3ccccc3)[C@H](c3ccccc3)N1[C@@H]2c1ccc(OCCO)cc1
composite z-score [1]: 0.455 | composite Z-score [2]: 0.552 (inactive) | composite z-score [3]: 0.19 | composite z-score [4]: -0.147 | composite z-score [5]: 0.476 | composite z-score [6]: 1.54 | composite z-score [7]: 0.765 | composite z-score [8]: 1.3 | composite z-score [9]: 0.956 | composite z-score [10]: 1.09 | composite z-score [11]: 0.768 | composite z-score [12]: 1.08 | composite z-score [13]: 0.148 | composite z-score [14]: 0.786 | composite z-score [15]: 1.27 | composite z-score [16]: 1.29 | z-score [17]: -0.236 | composite z-score [18]: 1.11 | composite z-score [19]: 0.774 | z-score [20]: -2.83 (inactive)

CCCc1cc2c(n1Cc1ccc(OC)cc1)C(C)C1CN(C(=O)c3ccccc3)C(C)(C(=O)OC)C21 (stereo not given)
composite z-score [1]: 1.08 | composite Z-score [2]: -0.41 (inactive) | composite z-score [3]: 0.223 | composite z-score [4]: 0.16 | composite z-score [5]: 0.571 | composite z-score [6]: 3.13 | composite z-score [7]: 0.746 | composite z-score [8]: 1.25 | composite z-score [9]: -1.63 | composite z-score [10]: 1.18 | composite z-score [11]: 2.74 | composite z-score [12]: 1.24 | composite z-score [13]: 1.56 | composite z-score [14]: 1.01 | composite z-score [15]: 0.0092 | composite z-score [16]: -1.19 | z-score [17]: 0.788 | composite z-score [18]: -0.515 | composite z-score [19]: 1.47 | z-score [20]: 0.062 (inactive)

Cc1ccc(S[C@]2(C(=O)NCc3ccccc3)CC(=O)N(C3Cc4ccccc4C3)[C@@H]2c2ccc(CO)cc2I)cc1
composite z-score [1]: 0.254 | composite Z-score [2]: 3.63 (inactive) | composite z-score [3]: -0.187 | composite z-score [4]: -0.0716 | composite z-score [5]: 0.341 | composite z-score [6]: 0.401 | composite z-score [7]: 0.458 | composite z-score [8]: 0.269 | composite z-score [9]: -0.224 | composite z-score [10]: -0.462 | composite z-score [11]: -1.12 | composite z-score [12]: -0.621 | composite z-score [13]: -0.17 | composite z-score [14]: -0.151 | composite z-score [15]: -0.328 | composite z-score [16]: -0.244 | z-score [17]: 1.24 | composite z-score [18]: -0.582 | composite z-score [19]: 0.146 | z-score [20]: -1.26 (inactive)

CC(C)c1ccc(NN2C(C(O)c3cccs3)C=CC3C(=O)N(c4ccccc4)C(=O)C32)cc1 (stereo not given)
composite z-score [1]: 0.772 | composite Z-score [2]: 0.302 (inactive) | composite z-score [3]: 0.319 | composite z-score [4]: -0.136 | composite z-score [5]: 0.76 | composite z-score [6]: 2.06 | composite z-score [7]: 0.665 | composite z-score [8]: 1.31 | composite z-score [9]: -0.127 | composite z-score [10]: 1.13 | composite z-score [11]: 0.548 | composite z-score [12]: 1.24 | composite z-score [13]: 0.814 | composite z-score [14]: 1.03 | composite z-score [15]: 0.963 | composite z-score [16]: -0.737 | z-score [17]: -1.13 | composite z-score [18]: 0.0247 | composite z-score [19]: 1.06 | z-score [20]: -0.893 (inactive)

COc1ccccc1CN1C(=O)c2ccccc2[C@@H](C(=O)NCC(C)C)[C@@H]1c1ccc(CO)cc1
composite z-score [1]: -0.325 | composite Z-score [2]: 0.0829 (inactive) | composite z-score [3]: -0.236 | composite z-score [4]: -0.0226 | composite z-score [5]: 0.623 | composite z-score [6]: 0.368 | composite z-score [7]: 0.537 | composite z-score [8]: -0.134 | composite z-score [9]: 0.0987 | composite z-score [10]: 0.358 | composite z-score [11]: 0.366 | composite z-score [12]: 1.18 | composite z-score [13]: 0.088 | composite z-score [14]: 0.707 | composite z-score [15]: 1.23 | composite z-score [16]: 1.56 | z-score [17]: 0.163 | composite z-score [18]: -0.632 | composite z-score [19]: 0.342 | z-score [20]: -0.836 (inactive)

O=C(NCc1ccccc1)[C@]1(Cc2ccccc2)N=C(c2ccc(OCCCO)cc2)O[C@@H]1c1ccccc1
composite z-score [1]: 0.895 | composite Z-score [2]: 0.638 (inactive) | composite z-score [3]: 0.062 | composite z-score [4]: -0.0519 | composite z-score [5]: 0.604 | composite z-score [6]: 1.32 | composite z-score [7]: 0.225 | composite z-score [8]: 0.938 | composite z-score [9]: -0.243 | composite z-score [10]: 0.418 | composite z-score [11]: 2.31 | composite z-score [12]: 1.2 | composite z-score [13]: 0.121 | composite z-score [14]: 0.817 | composite z-score [15]: -0.0037 | composite z-score [16]: -0.0759 | z-score [17]: 2 | composite z-score [18]: -0.501 | composite z-score [19]: 0.648 | z-score [20]: -0.794 (inactive)

COCCOC(=O)N1C(=O)[C@@]2(c3cc(C#Cc4ccc(OC)cc4)ccc31)[C@H](c1ccc(OCCO)cc1)N1[C@H](c3ccccc3)[C@H](c3ccccc3)OC(=O)[C@H]1[C@@H]2C(N)=O
composite z-score [1]: 0.641 | composite Z-score [2]: 0.498 (inactive) | composite z-score [3]: 0.132 | composite z-score [4]: -0.0404 | composite z-score [5]: 0.573 | composite z-score [6]: 0.441 | composite z-score [7]: 0.617 | composite z-score [8]: 1.35 | composite z-score [9]: 0.488 | composite z-score [10]: 1.16 | composite z-score [11]: 2.14 | composite z-score [12]: 1.13 | composite z-score [13]: 1.03 | composite z-score [14]: 0.519 | composite z-score [15]: 1.41 | composite z-score [16]: 1.31 | z-score [17]: -1.28 | composite z-score [18]: 1.39 | composite z-score [19]: 1 | z-score [20]: -0.35 (inactive)
